Laboratory results taken from paper PMC4336329 (PLoS ONE, 2015).
Hit rate of the full screen: of about 310,000 compounds, about 14,000 (4.5%) showed an effect of 50% or more. The effect is printed as a negative number. Only a selection was taken, and strong results are over-represented in it overall.

biological target: human ether-à-go-go-related gene (hERG) potassium channel (human, UniProt Q12809); assay: primary screen, population patch clamp on CHO cells stably expressing hERG; higher = less effect of the substance
Sequence (Q12809 whole entry, looked up): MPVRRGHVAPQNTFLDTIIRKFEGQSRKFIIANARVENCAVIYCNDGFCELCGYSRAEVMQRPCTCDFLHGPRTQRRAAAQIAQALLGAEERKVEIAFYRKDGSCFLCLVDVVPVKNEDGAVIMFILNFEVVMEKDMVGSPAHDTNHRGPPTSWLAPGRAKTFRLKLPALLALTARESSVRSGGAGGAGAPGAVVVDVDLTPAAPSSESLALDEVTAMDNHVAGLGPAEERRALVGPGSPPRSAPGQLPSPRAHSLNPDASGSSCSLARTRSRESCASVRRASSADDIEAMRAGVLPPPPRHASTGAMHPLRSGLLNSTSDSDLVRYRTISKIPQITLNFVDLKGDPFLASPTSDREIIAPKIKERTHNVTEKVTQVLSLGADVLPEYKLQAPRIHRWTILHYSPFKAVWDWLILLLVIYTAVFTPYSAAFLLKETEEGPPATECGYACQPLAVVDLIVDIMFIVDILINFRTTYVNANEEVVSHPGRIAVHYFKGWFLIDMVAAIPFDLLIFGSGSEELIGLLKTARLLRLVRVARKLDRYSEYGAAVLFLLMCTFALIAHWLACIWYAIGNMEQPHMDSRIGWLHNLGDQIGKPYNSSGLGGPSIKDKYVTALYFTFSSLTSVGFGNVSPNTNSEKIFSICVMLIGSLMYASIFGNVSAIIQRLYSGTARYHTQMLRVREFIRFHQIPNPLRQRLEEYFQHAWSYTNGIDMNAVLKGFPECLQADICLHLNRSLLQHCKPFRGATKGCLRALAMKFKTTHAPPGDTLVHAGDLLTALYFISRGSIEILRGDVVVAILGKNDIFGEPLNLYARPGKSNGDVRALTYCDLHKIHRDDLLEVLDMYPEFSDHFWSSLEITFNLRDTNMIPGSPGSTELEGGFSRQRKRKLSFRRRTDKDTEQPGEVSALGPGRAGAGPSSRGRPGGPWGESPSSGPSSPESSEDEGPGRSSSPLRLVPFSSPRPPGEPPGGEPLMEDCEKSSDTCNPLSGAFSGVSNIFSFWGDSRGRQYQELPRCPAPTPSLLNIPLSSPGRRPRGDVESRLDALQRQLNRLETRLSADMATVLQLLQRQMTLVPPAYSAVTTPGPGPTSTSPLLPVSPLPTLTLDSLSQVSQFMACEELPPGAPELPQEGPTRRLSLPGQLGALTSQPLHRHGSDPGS
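Further: peak tail current of the secondary pulse compared with the same well before compound.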

| Structure (SMILES) | hERG current change (%, negative = inhibition) at 10uM |
| --- | --- |
| CCCCN(CCCC)CCCNC(=O)CC1Oc2ccc(C)cc2NC1=O (stereo not shown) | -49.5% |
| COC(=O)CNC(=O)c1c(-c2ccccc2Cl)noc1C | -5.68% |
| CC1(C)Oc2ccc3ccc(=O)oc3c2C(/C=N/O)=C1Cl | 14.7% |
| Cc1nc2cc(NC(=O)COc3ccccc3C#N)ccc2n1-c1ccccc1 | -4.85% |
| CC(=O)c1ccc(NC(=O)CSc2ccc3nnc(-c4cccnc4)n3n2)cc1 | -28.8% |
| O=C(NCCC1=CCCCC1)c1cc(COc2ccc(F)cc2Cl)on1 | 10.4% |
| COc1ccc(C(CNC(=O)CCNC(=O)c2ccccc2OC)N2CCCC2)cc1 (stereo not shown) | -14.1% |
| Cc1cc2oc(=O)cc(CN3CCN(Cc4ccccc4)CC3)c2cc1Cl | -22.8% |
| O=C(C1=C[C@@H](c2coc3ccccc3c2=O)C[C@@H](OCc2ccc(CO)cc2)O1)N1CCCCCCC1 | -66.5% |
| COc1ccc(-c2occ(C(=O)O)c2C(=O)O)cc1 | -3.07% |
| CN1CC(C(=O)c2ccccc2)C(C(=O)c2ccccc2)C1 (stereo not shown) | -21.4% |
| CCc1cccc(NC(=O)C2CC2c2ccccc2)c1 (stereo not shown) | 14.5% |
| O=C(CN(CC1CCCO1)C(=O)CNS(=O)(=O)c1ccccc1)NCc1ccc(F)cc1 (stereo not shown) | 11.9% |
| O=C(Cc1ccc(S(=O)(=O)N2CCCC2)s1)NC1CCCCCC1 | -31.4% |
| CCOCC(=O)Nc1ccc([N+](=O)[O-])cc1C | 5.75% |
| CCCCCC(=O)Nc1nnn(CCC)n1 | 4.41% |
| CCCCn1c(C(C)NC(=O)CC)nc2ccccc21 (stereo not shown) | -21.9% |
| Cn1c(=O)c2c(nc(CN3CCN(C(=O)c4ccco4)CC3)n2CC(N)=O)n(C)c1=O | 24.4% |
| O=C(Cc1ccccc1)NN1C(=O)C2C3C=CC(C3)C2C1=O (stereo not shown) | 12.4% |
| Cl.OC(CCCN1CCCCC1)(c1ccccc1)c1ccccc1 | -44% |
| Cc1ccccc1C(=O)N1CCC(C(=O)Nc2ccccn2)CC1 | 11.9% |
| CCOC(=O)C(CC(=O)O)NCc1ccco1 (stereo not shown) | 17.4% |

| Structure (SMILES) | hERG current change (%, negative = inhibition) at 10uM |
| --- | --- |
| Cc1c(C)c2ccc(OCC(=O)NCCCn3ccnc3)c(C)c2oc1=O | -32.7% |
| Br.N=c1n(CCN2CCOCC2)c2ccccc2n1CC(=O)c1ccc(Cl)c(Cl)c1 | -73.2% |
| NC(=O)CCN(C1CCCCC1)S(=O)(=O)c1cccc2nsnc12 | 10.5% |
| CCOC(=O)C1CCCN(S(=O)(=O)c2cn(C)c(=O)n(C)c2=O)C1 (stereo not shown) | 12.8% |
| COc1ccc2sc(N(CCCN(C)C)C(=O)c3ccc(S(=O)(=O)N4CCc5ccccc5C4)cc3)nc2c1.Cl | -6.59% |
| c1ccc(N2CCN(c3ncnc4c3oc3ccccc34)CC2)cc1 | 2.36% |
| CC(C)(C)c1ccc(C(=O)C2CCCN(Cc3ccon3)C2)cc1 (stereo not shown) | -1.45% |
| CC(=O)NCCC(=O)Nc1cc(S(=O)(=O)N2CCCCC2)ccc1Oc1cccc(C)c1 | -68% |
| CC(C)COC(=O)C1C2C=CC3(CN(C4CCCC4)C(=O)C13)O2 (stereo not shown) | -15.4% |
| O=C(Nc1nccs1)c1cc(Cl)ccc1[N+](=O)[O-] | -9.55% |
| NC(=O)C1CCN(CCC(=O)Nc2cccc(Cl)c2)CC1 | 0.151% |
| COc1ccc(C(=O)N2CCN(c3ccc(C)c(C)c3)CC2)cc1OC | -6.14% |
| O=C1/C(=N\S(=O)(=O)c2cccs2)C([n+]2ccccc2)=C([O-])c2ccccc21 | 33.6% |
| CCOCCCNCc1ccc(OC)c(OC)c1.O=C(O)C(=O)O | 3.24% |
| CN(Cc1ccccc1NCC(=O)Nc1ccccc1C#N)C1CCCCC1 | -33% |
| Cc1cc(NC(=O)c2cccc(S(=O)(=O)N3CCC(C)CC3)c2)no1 | 0.978% |
| Cc1ccc(C2CN(C)CC2C(=O)c2ccc(F)cc2)cc1 (stereo not shown) | -53.2% |
| CS/C(=N\S(=O)(=O)c1ccccc1)c1ccccc1 | 0.781% |
| Cc1cccc(Cn2c(N(C)Cc3ccccc3)nc3c2c(=O)[nH]c(=O)n3C)c1 | -9.99% |
| CCC(=O)Nc1sc2c(c1C(=O)OC)CCN(Cc1ccccc1)C2.Cl | -62.9% |
| COc1ccc2c(c1)CC/C(=C/c1cc(OC)c(OC)c(OC)c1)C2=O | -1.54% |
| Cc1ccc(/C=C(\NC(=O)c2ccccc2)C(=O)NCCc2ccccn2)o1 | -12.8% |

| Structure (SMILES) | hERG current change (%, negative = inhibition) at 10uM |
| --- | --- |
| CCN(CC)CCCNC(=O)COc1ccc2oc3c(c2c1)CCCC3.Cl | -45.7% |
| Clc1ccc(-n2c(SC/C=C/c3ccccc3)nnc2-c2cccnc2)cc1 | -50.3% |
| O=S(=O)(NCC(c1ccc2c(c1)OCO2)N1CCOCC1)c1ccc(Br)cc1 (stereo not shown) | -16% |
| COc1cccc(NC(C)C(=O)N2CC(C)OC(C)C2)c1 (stereo not shown) | -1.96% |
| OC(CNCC1COc2ccccc2O1)COc1ccccc1F (stereo not shown) | 1.11% |
| CCC(=O)N1N=C(c2ccccc2)CC1c1ccc([N+](=O)[O-])cc1 (stereo not shown) | -53.4% |
| CN(C)CCNC(=O)/C(=C/c1ccc(-c2ccc(Cl)cc2Cl)o1)NC(=O)c1ccccc1 | -55.1% |
| COc1ccc(OC)c(N(CC(=O)NCc2ccccc2)S(=O)(=O)c2ccc(OC)c(OC)c2)c1 | 18.3% |
| COc1cc(OC)c(NC(=O)CN(C)S(=O)(=O)c2ccc(-c3ccc(=O)[nH]n3)s2)cc1Cl | -56.5% |
| Cc1cc(NC(=O)c2ccc(N(C)S(=O)(=O)c3ccccc3)cc2)no1 | -11.5% |
| Cc1nn(-c2ccccc2)c(C)c1/C=N/NC(=O)c1cc(C(C)(C)C)[nH]n1 | -9.72% |
| CC(=O)Nc1cccc(-c2nnc(SCC(=O)n3c4c(c5ccccc53)CCCC4)n2C)c1 | 2.33% |
| Cc1ccc2sc(N(CCCN(C)C)C(=O)c3ccc(S(=O)(=O)N(C)Cc4ccccc4)cc3)nc2c1C.Cl | -20% |
| COc1ccccc1Nc1c2c(nc3ccc(N)cc13)CCCC2 | -72.4% |
| C/C(Cn1nc([N+](=O)[O-])cc1C)=N\NC(=O)COc1ccc(Cl)cc1Cl | -66.3% |
| CCOC(=O)c1c(C)sc2c1N(C(=O)CCl)c1cc(Cl)ccc1S2 | -3.3% |
| Cc1cc(NC(=O)Cc2ccccc2)c2ccccc2n1 | 14.2% |
| CN(C)CCCN(C(=O)CCSc1ccccc1)c1nc2cc3c(cc2s1)OCO3.Cl | -48.2% |
| O=C(CN1CCN(Cc2ccc(F)cc2)CC1)Nc1nc2ccccc2s1 | -69.3% |
| O=C(NCc1ccccc1CN1CCCCC1)c1ccc(Cl)cc1N1CCCC1=O | -30.4% |
| O=C(c1cc(F)c(F)cc1Cl)N1CCN(CCc2ccccc2)CC1 | -71.6% |
| COc1cc(CN2CCCC(C(=O)Nc3ccccc3Oc3cccnc3)C2)ccc1F (stereo not shown) | -39% |

| Structure (SMILES) | hERG current change (%, negative = inhibition) at 10uM |
| --- | --- |
| CCOC(=O)c1ccc(NC(=S)N2CCCC(C)C2)cc1 (stereo not shown) | -28.4% |
| O=C(Nc1ccccc1Cc1ccccc1)c1ccc2c(c1)SC1=NS(=O)(=O)CCN12 | -5.78% |
| O=[N+]([O-])c1ccc(-[n+]2c(-c3ccccc3)cc(-c3ccccc3)cc2-c2ccccc2)cc1.[O-][Cl+3]([O-])([O-])[O-] | 4.73% |
| CCCOc1ccc(C(=O)N2CCN(Cc3ccc4c(c3)OCO4)CC2)cc1 | -67.7% |
| CCCN1CCN(CCCNC(=O)Cn2nc(-c3ccccc3)ccc2=O)CC1 | -22.2% |
| COC(=O)C1CCN(Cc2cn(-c3ccccc3)nc2-c2ccc3c(c2)OCO3)CC1 | -33.7% |
| COCc1ccc(C(=O)N2CCCC(N3CCN(c4ccccc4C)CC3)C2)s1 (stereo not shown) | -34.7% |
| Oc1ccc(-[n+]2c(-c3ccccc3)cc(-c3ccccc3)cc2-c2ccccc2)cc1.[O-][Cl+3]([O-])([O-])[O-] | -71.3% |
| N/C(=N\OC(=O)c1ccccc1)c1ccn[nH]1 | -1.07% |
| COc1ccc(S(=O)(=O)NCc2ccco2)c2ccccc12 | -9.68% |
| COc1ccccc1Cn1c(-c2ccco2)nc2nc3ccccc3nc21 | -4.67% |
| CCCCN(C)C(=O)c1nc2ccccn2c1CN1CCN(C(=O)c2cccs2)CC1 | -51.8% |
| CSc1ncc(C(=O)Nc2cccc(C)c2C)c(C)n1 | 9.56% |
| CC(NC(=O)NNC(N)=S)(C(F)(F)F)C(F)(F)F | 4.68% |
| NC(=O)c1sc2nc3c(cc2c1N)CCC3 | 8.92% |
| CCOC(=O)c1ccc(NC(=S)N(CCCN2CCCC(C)C2)Cc2cccs2)cc1 (stereo not shown) | -76.3% |
| Cc1cccnc1NC1=NCC(C)S1 (stereo not shown) | 3.1% |
| COc1ccc(/C=C(/NC(=O)c2ccccc2)C(=O)NC(Cc2c[nH]c3ccccc23)C(=O)O)cc1 (stereo not shown) | 14.5% |
| NS(=O)(=O)c1ccc(CCNS(=O)(=O)c2cccc(C(=O)O)c2)cc1 | 15.9% |
| COc1ccc(-n2c(CN3CCN(c4ccc(F)cc4)CC3)nc3ccc([N+](=O)[O-])cc3c2=O)c(OC)c1 | -44.6% |
| CCNc1nc(N2CCOCC2)nc(N(c2ccccc2)c2ccccc2)n1 | -12.9% |
| COc1cc(C=O)ccc1OCc1ccncc1 | 16.5% |
